Source: PubChem (National Center for Advancing Translational Sciences (NCATS))
Gal4-VP16 FLuc: VP16 counterscreen qHTS for inhibitors of ROR gamma transcriptional activity; Drosophila S2 Gal4-VP16 UAS-luciferase, luminescence, 20 h; Potency, µM (top dose mostly 53.6 µM), usual class: inhibitors; 310,000 tested, 3.5% active;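 also: Gal4-VP16 expression switched on by copper sulfate through the metallothionein promoter; nearly all actives have a fitted effect of over 50% in size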
TRPV1 ag: HTS Assay for Compounds that Act as Agonists of the Vanilloid Receptor 1; Transient receptor potential cation channel subfamily V member 1 (Homo sapiens), Q8NER1; TRPV1-expressing cells, Fluo-8 calcium influx, agonist mode; activation, % at 8.33 µM; 320,000 tested, 0.19% active; AID 540275, 2011; in the data active = activation above about 80%; inconclusive = between about 30% and that limit
Target sequence (Q8NER1 whole entry, looked up): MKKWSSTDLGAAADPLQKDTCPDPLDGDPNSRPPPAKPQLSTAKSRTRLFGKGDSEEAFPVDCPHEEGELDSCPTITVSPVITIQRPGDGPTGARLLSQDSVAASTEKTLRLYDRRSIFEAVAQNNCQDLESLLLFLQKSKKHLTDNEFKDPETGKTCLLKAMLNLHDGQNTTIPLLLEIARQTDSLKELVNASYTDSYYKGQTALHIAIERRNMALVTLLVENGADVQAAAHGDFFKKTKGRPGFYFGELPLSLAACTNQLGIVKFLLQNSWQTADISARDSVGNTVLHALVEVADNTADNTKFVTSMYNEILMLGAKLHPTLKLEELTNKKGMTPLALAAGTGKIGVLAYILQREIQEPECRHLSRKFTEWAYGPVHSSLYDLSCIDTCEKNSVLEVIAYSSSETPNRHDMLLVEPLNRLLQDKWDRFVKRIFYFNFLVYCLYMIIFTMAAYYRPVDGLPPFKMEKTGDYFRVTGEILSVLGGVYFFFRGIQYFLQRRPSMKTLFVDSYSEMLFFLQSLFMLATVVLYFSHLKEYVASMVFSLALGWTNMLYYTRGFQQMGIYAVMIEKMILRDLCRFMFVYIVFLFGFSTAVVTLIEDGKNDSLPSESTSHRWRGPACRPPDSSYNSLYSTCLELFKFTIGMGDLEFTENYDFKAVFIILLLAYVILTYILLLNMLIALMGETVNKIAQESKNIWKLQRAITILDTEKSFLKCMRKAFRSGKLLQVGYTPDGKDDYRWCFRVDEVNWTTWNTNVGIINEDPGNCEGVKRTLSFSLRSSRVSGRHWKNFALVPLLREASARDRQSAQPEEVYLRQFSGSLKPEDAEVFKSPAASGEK
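Cells expressing TRPV1 were dye-loaded with Fluo-8 and read kinetically: 10 s baseline, 3 min after compound (agonist portion), then 2 min after EC20 capsaicin (allosteric enhancer portion). Calcium-bound dye fluorescence at 480/520 nm.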
TRPV1 PAM: HTS Assay for Compounds that Act as Potentiators of the Vanilloid Receptor 1; Transient receptor potential cation channel subfamily V member 1 (Homo sapiens), Q8NER1; TRPV1-expressing cells, Fluo-8 calcium influx, capsaicin EC20 potentiation; potentiation, % at 8.33 µM; 320,000 tested, 0.02% active; AID 540277, 2011; in the data active = potentiation above about 80%; inconclusive = between about 30% and that limit
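Cells expressing TRPV1 were dye-loaded with Fluo-8 and read kinetically: 10 s baseline, 3 min after compound (agonist portion), then 2 min after EC20 capsaicin (allosteric enhancer portion). Calcium-bound dye fluorescence at 480/520 nm.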
RORg inh: qHTS for inhibitors of ROR gamma transcriptional activity. Potency, µM (series often up to 53.6 µM), actives largely listed as inhibitors. 310,000 tested, 5.4% active. Drosophila S2 Gal4-RORgamma UAS-luciferase reporter, 20 h; also: nearly all actives have a fitted effect of over 60% in size
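Stably transfected Drosophila Schneider cells are the test system, with ROR gamma fused to Gal4 and luciferase under UAS control; luminescence is read after 20 hr of 700 uM copper sulfate induction at ambient temperature.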
uPA surface inh: qHTS for Inhibitors of Cell Surface uPA Generation. cell surface uPA generation assay, qHTS. Potency, µM (top dose mostly 38.3 µM), actives largely listed as inhibitors. 330,000 tested, 0.31% active; active = well fitted inhibition curve with a large enough effect; inconclusive = small, poorly fitted or top-dose-only effect; inactive = no such curve, though single readings can be large or run the other way; tested in mouse RAW 264.7 cells; also: nearly all actives have a fitted effect of over 55% in size
Numbers stand for hits; n = inactive; u = inconclusive; x = no result given; [ ] = dose if it differs, or a comment. Hits are enriched below; roughly 5.8% of the tested compounds scored in any of these assays. Unless noted, calls follow the shape of the dose curve; as a rule, active = well fitted curve in the direction sought with a large enough effect; inconclusive = small, poorly fitted or top-dose-only effect, or another doubt; inactive = no such curve, though single readings can be large; an effect the other way counts as inactive or inconclusive.

SMILES	Gal4-VP16 FLuc	TRPV1 ag	TRPV1 PAM	RORg inh	uPA surface inh
O=C(Nc1ccccn1)c1ccc(C(=O)c2ccccc2)cc1	x	u	n	x	n
CC1CCC(NC(=O)c2ccc3c(c2)OCO3)CC1 (stereo not drawn)	u	u	n	10µM	n
Cc1ccc(N=C2C(=S)N(c3ccc(C)cc3)C(=N)N2/N=C/c2ccc(Cl)cc2)cc1	3.16µM	n	n	2.51µM	n
Cc1c(/C=N\NC(=O)c2ccc([N+](=O)[O-])cc2)cnn1C	n	n	n	n	n
CCOC(=O)c1c(-c2ccc(C)o2)csc1NC(=O)CN1CCOCC1	n	n	n	n	n
CCCC1(C(=O)OC)C=C2C(=C(C(C)C)C(=O)C2C)CN1 (stereo not drawn)	n	x	x	n	x
Cc1cc(C)c(C(=O)/C=C/c2ccc(C(C)C)cc2)c(=O)[nH]1	32µM	n	n	u	n
COc1ccc2ccc3c(c2c1)N=C[C@]1(O3)N(C)c2ccccc2C1(C)C	u	n	n	13µM	n
CC1(CN2CCC(n3c(=O)[nH]c4ccccc43)CC2)OCc2ccccc2-n2cccc21 (stereo not drawn)	n	x	x	n	x
C/C(=N\NC(=O)c1ccoc1C)c1ccc(Cl)s1	10µM	n	n	11.2µM	n
COc1ccc(-c2oc3ccccc3c(=O)c2OC(C)=O)cc1	u	n	n	7.1µM	n
C/C(=N\NC(N)=S)C1(C)CCCCC1	8.9µM	n	n	3.5µM	n
CCOC(=O)N1CCN(C(=S)Nc2cc(S(=O)(=O)N3CCOCC3)ccc2Cl)CC1	n	n	n	n	n
C=CCOc1ccc(S(C)(=O)=O)cc1	n	n	n	n	u
COCCn1c(=O)c(CCc2ccccc2)nc2cnc(Nc3ccccc3)nc21	n	x	x	n	x
COc1ccc(-c2nn(-c3ccccc3)cc2/C=N/Nc2ccccn2)cc1	4µM	n	n	1.6µM	x
COc1ccc(-c2noc(CN(Cc3nccn3C)C(C)C)n2)cc1	n	n	u	u	n
Cc1nc(S/C(=C\c2ccc(OCc3ccccc3Cl)cc2)C(=O)O)n[nH]1	u	x	x	1µM	n
CC(C)CCNC(=O)C(=O)NC1CCCC1	n	n	n	n	n
CN1C(=O)N(C)C2(c3ccccc3)N(C(C)(C)C)C(=O)NC12c1ccccc1 (stereo not drawn)	n	u	n	n	n
CC/C(=N\NC(=O)c1ccoc1C)c1ccc(C)o1	n	n	n	5.01µM	n
Cc1cc(C)n(-c2nc(NCC(C)O)c3c4c(sc3n2)CCCC4)n1 (stereo not drawn)	1µM	n	n	u	n
CC(=O)NC(=S)Nc1ccc([N+](=O)[O-])cc1C	n	n	n	n	n
CC(/C=C/c1cccc([N+](=O)[O-])c1)=N\NC(=O)c1ccncc1	10µM	n	n	5µM	n
CC(=O)c1cnc(Nc2nc(C)c3cc(C)c(C)cc3n2)nc1C	n[0.365 µM]	n	n	3.5µM	n
SMILES	Gal4-VP16 FLuc	TRPV1 ag	TRPV1 PAM	RORg inh	uPA surface inh
CCn1c(SCc2ccc(Cl)cc2Cl)nc2nc3c(cc2c1=O)CCCC3	n	n	n	7.08µM	x
CSc1cnn(Cc2ccccc2)c(=O)c1SCc1ccccc1	2.5µM	u	n	0.56µM	n
Nc1ccccc1S(=O)(=O)Nc1cccc2cccnc12	2.2µM	x	x	1.6µM	x
O=C(C1CCC1)N(CCc1ccccc1)Cc1nc2ccccc2c(=O)[nH]1	7.9µM	n	n	1.8µM	n
O=[N+]([O-])c1cccc(C=NNc2ccc3ccccc3n2)c1O	x	x	x	x	n
C[C@]12CC[C@@H]3c4ccc(O)cc4CC[C@H]3[C@@H]1C[C@H](O)C2O (stereo partly drawn)	n	x	x	n[10 µM]	x
CNS(=O)(=O)c1cccc(C(=O)OCC(=O)Nc2ccc(-c3nc4ccc(C)cc4s3)cc2)c1	u	n	n	0.224µM	n
CCOC(=S)SCc1cn2ccccc2n1	n	n	n	u	n
Cc1cccc(NC(=O)NNC(=O)c2c(Cl)c(C)nn2C)c1	n	n	n	u	n
COC(=O)c1c(C)[nH]c(C(=O)/C=C/c2ccc(C)cc2)c1C	4µM	n	n	0.32µM	n
CCc1ccc(O)c(N=Cc2cccc(C)c2O)c1	u	n	n	11µM	n
COc1ccc2ncc(OC(C)=O)cc2c1	n	n	n	n	n
COc1c(C=O)c(=O)[nH]c2c(OC)cccc12	n	x	x	n	x
CC(=NNC(=O)c1ccncc1)c1ccccc1Cl	x	x	x	x	n
COc1cc(NC(=O)COc2cc(O)c3c(c2)OC(C)(C)CC3=O)cc(OC)c1OC	2.5µM	n	n	u	u
CC1(O)C(=O)C=C2C=C(CCCCOCc3ccccc3)OC=C2C1=O (stereo not drawn)	n[10 µM]	x	x	n[10 µM]	x
CCN1C(=O)S/C(=C/c2ccc(Sc3nc4ccccc4[nH]3)o2)C1=O	3.2µM	u	n	5.6µM	n
COc1ccccc1-c1cncnc1NCCN1CCOCC1	n	x	x	n	x
CC(C)(C)c1nnc(NC(=O)CCS(=O)(=O)c2ccccc2)s1	n	n	n	n	n
Cc1ccc(-n2c(CNc3cccc(Cl)c3)n[nH]c2=S)cc1	n	n	n	u	n
c1ccc(Nc2nc(-c3ccccn3)cs2)cc1	10µM	u	n	3.5µM	n
Cc1c(OCC(=O)NCC2CCC(C(=O)O)CC2)ccc2c(-c3ccccc3)cc(=O)oc12 (stereo not drawn)	n	n	n	n	n
O=[N+]([O-])c1c(Nc2ccc(O)cc2)cc(Cl)c2nonc12	4.47µM	n	n	5.62µM	u
